Most compounds without a hit are left out; they make up all but 2.4% or so of the library.
WRN inhibitor: inhibitors of human WRN helicase; Potency, µM (titrated, usually from 114 µM), hits mostly inhibitors; AID 651768; WRN helicase unwinding, fluorescent forked duplex, kinetic; Q14191; 360,000 tested, 0.46% active; note: nearly all actives have a fitted effect of over 55% in size
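WRN at 20 nM final preincubated with compound 15 min at room temperature; reaction started with 100 nM fluorophore/quencher forked duplex oligonucleotide and 2 mM ATP final. Unwinding followed kinetically by red fluorescence (ex 525, em 598 nm).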
Pol eta inh-1: DNA polymerase eta (human) inhibition. recombinant Pol eta, fluorescent DNA replication assay. Potency, µM (top dose mostly 114 µM), actives largely listed as inhibitors. 390,000 tested, 1.2% active. AID 588591
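Pol eta at 10 nM preincubated with compounds 15 min at room temperature; reaction started with fluorescent substrate (50 nM final) and read kinetically at 0 and 10 min.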
POLI inh: inhibitors of human DNA polymerase iota | Potency, µM (titrated, usually from 115 µM), actives largely listed as inhibitors | Pol iota fluorescent replication assay, 10 min | Q9UNA4 | 390,000 tested, 1% active | AID 588590
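Pol iota at 10 nM preincubated 15 min with compounds at room temperature; reaction started with fluorescent substrate, 50 nM final. Fluorescence read kinetically at 0 and 10 min; buffer-only wells as negative control.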
FEN1 inh: inhibitors of human flap endonuclease 1 | Recombinant FEN1 flap cleavage, fluorescence, 15 min | Potency, µM (series often up to 114 µM), actives largely listed as inhibitors | 390,000 tested, 0.35% active; note: nearly all actives have a fitted effect of over 65% in size
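Compounds are tested as a concentration series against 10 nM FEN1; after a 15 min room-temperature preincubation, 50 nM substrate starts cleavage, with plate reads at 0 and 15 min. Normalized responses are fitted by a Hill equation.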
Pol kappa inh-1: blocks human DNA polymerase kappa activity; Q9UBT6; purified Pol kappa, fluorescent DNA synthesis assay, 10 min; Potency, µM (highest dose often 107 µM), hits mostly inhibitors; 400,000 tested, 0.53% active; AID 588579
Target sequence (Q9UBT6 whole entry, looked up): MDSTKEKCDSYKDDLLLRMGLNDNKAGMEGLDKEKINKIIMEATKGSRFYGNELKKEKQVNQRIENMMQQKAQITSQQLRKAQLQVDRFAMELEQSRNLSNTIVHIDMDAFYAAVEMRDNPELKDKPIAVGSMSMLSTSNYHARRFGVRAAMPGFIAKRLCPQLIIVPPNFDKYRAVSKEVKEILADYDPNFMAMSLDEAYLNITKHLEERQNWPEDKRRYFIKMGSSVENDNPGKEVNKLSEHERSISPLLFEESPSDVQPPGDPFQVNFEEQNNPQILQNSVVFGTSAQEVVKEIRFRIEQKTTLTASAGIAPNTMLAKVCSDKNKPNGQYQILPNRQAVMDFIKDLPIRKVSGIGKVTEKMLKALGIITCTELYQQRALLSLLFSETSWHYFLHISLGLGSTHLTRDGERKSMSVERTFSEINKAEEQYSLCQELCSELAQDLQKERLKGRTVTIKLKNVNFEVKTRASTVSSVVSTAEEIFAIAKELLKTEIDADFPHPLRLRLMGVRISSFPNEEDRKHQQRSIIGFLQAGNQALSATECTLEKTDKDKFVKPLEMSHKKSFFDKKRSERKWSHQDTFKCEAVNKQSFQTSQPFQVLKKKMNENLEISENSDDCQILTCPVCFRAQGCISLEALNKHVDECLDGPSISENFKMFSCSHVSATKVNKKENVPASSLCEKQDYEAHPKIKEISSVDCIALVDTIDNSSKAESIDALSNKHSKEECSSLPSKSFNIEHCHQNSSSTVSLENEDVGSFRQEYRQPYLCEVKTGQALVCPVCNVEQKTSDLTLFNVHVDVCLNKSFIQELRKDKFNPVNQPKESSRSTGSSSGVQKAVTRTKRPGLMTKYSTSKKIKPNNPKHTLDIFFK
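Here, compound and 10 nM enzyme are combined for 15 min at room temperature; adding 50 nM substrate (final) starts DNA synthesis, tracked by fluorescence at 0 and 10 min against buffer-only wells.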
Pol beta inh-1: DNA polymerase beta (human) inhibition; 340,000 tested, 1.3% active; Potency, µM (series often up to 114 µM), most hits filed as inhibitors; P06746; AID 485314; Pol beta primer extension/strand displacement, fluorescence kinetic
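Preincubation: enzyme (10 nM) with compound, 15 min, RT. Reaction: substrate added to 50 nM final. Reads: 0 and 10 min. Analysis: normalized, Hill fit.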
Pol beta inh-2: Inhibitors of human DNA polymerase beta, hit validation; Potency, µM, usual class: inhibitors; AID 540280; 250 tested, 87% active; shares compounds with Pol beta inh-1; Pol beta primer extension/strand displacement, fluorescence kinetic; calls by dose curve
Klenow inh: Klenow polymerase inhibition, pol beta selectivity check; 250 tested, under 10 active; Klenow exo- polymerase counter-screen, fluorescent DNA substrate; shares compounds with Pol beta inh-1; activity change, negative = inhibition, % at 57.1 µM
HIV RT counter: HIV-1 RT inhibition, pol beta selectivity check; shares compounds with Pol beta inh-1; HIV-1 RT polymerase activity, counter-screen; activity % (negative = inhibition, positive = activation), % at 57.1 µM; 250 tested, under 10 active
POLB inh gel: validation of human DNA polymerase beta inhibitors; shares compounds with Pol beta inh-1; radiolabeled primer extension gel assay, phosphorimager; inhibition, % at 10 µM; 110 tested, 91% active;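 active = inhibition at 10 µM of 30% or more; inconclusive = no clear call, values can overlap the other calls; inactive = inhibition at 10 µM under 30%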
TbPGK inh: TbPGK inhibition, hit validation. shares compounds with Pol kappa inh-1. TbPGK coupled GAPDH assay, Kinase-Glo luminescence. Potency, µM (top dose mostly 57.5 µM), most hits filed as inhibitors. 500 tested, 79% active; note: nearly all actives have a fitted effect of over 65% in size
Pol iota confirm: Confirm cherry-picked inhibitors of human polymerase iota; AID 720496; shares compounds with Pol kappa inh-1; Potency, µM, actives largely listed as inhibitors; Pol iota primer extension, TAMRA/BHQ fluorescence; 1,500 tested, 77% active
Pol kappa inh-2: confirmation of human DNA polymerase kappa inhibitors | shares compounds with Pol eta inh-1 | AID 720501 | 920 tested, 76% active | Potency, µM, actives largely listed as inhibitors | purified Pol-kappa, fluorescent strand-displacement substrate
Pol eta inh-2: Pol eta (human) inhibition, cherry-pick confirmation. 2,600 tested, 64% active. Potency, µM, usual class: inhibitors. shares compounds with Pol eta inh-1. Pol eta primer extension, TAMRA/BHQ fluorescence, 10 min
A number is an active result; n = inactive; u = inconclusive; x = no result given; [ ] = dose if it differs, or a comment. Unless noted, calls come from the whole dose curve; as a rule, active = well fitted curve in the direction sought with a large enough effect; inconclusive = small, poorly fitted or top-dose-only effect, or another doubt; inactive = no such curve, though single readings can be large; an effect the other way counts as inactive or inconclusive.

SMILES	WRN inhibitor	Pol eta inh-1	POLI inh	FEN1 inh	Pol kappa inh-1	Pol beta inh-1	Pol beta inh-2	Klenow inh	HIV RT counter	Pol iota confirm	Pol eta inh-2	others
CCN(CC)c1ccc(NC(=O)CN(C)S(=O)(=O)c2cccc3nsnc23)c(C)c1	x	n	n	n	n	n	x	x	x	x	x
O=C(Cn1cnc2scc(-c3cccc([N+](=O)[O-])c3)c2c1=O)NCc1ccco1	u	20µM	20µM	n	79µM	10µM	16	n	u	47	60	Pol kappa inh-2=47
CCCSc1nnc(NC(=O)c2sc3nc(-c4cccs4)ccc3c2N)s1	u	79µM	u	u	n	18µM	13	n	n	u	60	Pol kappa inh-2=19
Cc1ccc(-n2cccc2/C=C2/C(=N)N3C(=NC2=O)SN=C3S(C)(=O)=O)cc1	u	32µM	18µM	u	u	16µM	16	n	n	84	67
CCc1ccc(-n2cccc2/C=C2/C(=N)N3C(=NC2=O)SN=C3S(C)(=O)=O)cc1	n[11.6 µM]	20µM	u	u	79µM	6.3µM	32	n	u	u	48	POLB inh gel=73;Pol kappa inh-2=67
CC1CCC2(CC1)NC(=O)N(CC(=O)Nc1sc3c(c1C(N)=O)CCC3)C2=O (configuration not stated)	50µM	18µM	11µM	n	u	5µM	20	n	u	38	19	POLB inh gel=100
CCN(CC)c1ccc(NC(=O)CCS(=O)(=O)c2ccc(Br)cc2)c(C)c1	u	14µM	40µM	n	u	7.1µM	10	n	u	47	17	TbPGK inh=10µM;Pol kappa inh-2=7.5
c1coc(-c2nnc3sc(Cc4cccs4)nn23)c1	45µM	28µM	7.9µM	56µM	20µM	13µM	22	n	n	u	u	POLB inh gel=36
Cc1cc(C)n2c(SC/C(O)=C(\C#N)c3nc4ccccc4[nH]3)nnc2n1	u	3.2µM	11µM	u	45µM	18µM	35	n	n	x	76	POLB inh gel=100
CCCN(C(=O)c1cc2c(s1)CCC2)c1c(N)n(Cc2ccccc2)c(=O)[nH]c1=O	n	25.1µM	u	n	u	10µM	22.4	n	n	u	75.7	POLB inh gel=90.6
O=c1c2c3c(sc2[nH]c(=S)n1Cc1ccco1)CCC3	u	20µM	18µM	u	u	8.9µM	16	n	n	42	43
COc1ccc(NC(=O)Cc2csc(C)n2)cc1	x	n	n	n	n	n	x	x	x	x	x
COc1ccc(-c2cn3nc(N4CCCC(C(=O)Nc5ccccc5F)C4)sc3n2)cc1 (configuration not stated)	x	n	n	n	n	u	x	x	x	x	x
CCc1ccc(NC(=O)Cn2nnc(C(=O)NCc3ccc(C)cc3)c2N)cc1	x	n	n	n	n	u	x	x	x	x	x
C[C@H]1c2cccc(O)c2C(=O)C2C(=O)C3(O)C(=O)C(C(N)=O)C(=O)[C@@H](N(C)C)[C@@H]3[C@@H](O)[C@@H]21 (some centres not stated)	n	n	u	u	n	x	x	x	x	x	x
COc1cccc(NC(=O)c2cc(-c3ccco3)nc3ccccc23)c1	n[11.6 µM]	u	u	n	u	x	x	x	x	x	x
CCOC(=O)c1nn(-c2ccccc2)c(=O)c2c(NC(C)=O)scc12	n	n	n	n	n	n	x	x	x	x	x
O=[N+]([O-])c1ccc2c(c1)/C(=C/c1ccc(C=S)cc1)C=C2	x	x	n	n	n	x	x	x	x	x	x
Cc1ccc(NC(=O)c2c3c(nc4ccccc24)CCC3)cc1S(=O)(=O)N(C)C	n[11.6 µM]	u	22µM	n	79µM	10µM	35	n	n	x	u	POLB inh gel=89
Cc1ccc(S(=O)(=O)Cc2ccc(C(=O)N3CCc4ccccc4C3)o2)cc1	u	20µM	u	n	56µM	16µM	35	n	n	42	48
COC(=O)c1c(-c2cccs2)csc1NC(=O)c1ccc(C(C)C)cc1	x	n	n	u	n	n	x	x	x	x	x
Nc1ccn([C@@H]2O[C@H](CNCc3ccc(N4CCNCC4)cc3)[C@@H](O)[C@H]2O)c(=O)n1	n	n	x	x	x	x	x	x	x	x	x
CC(=O)Nc1ccc(-c2nnc3n(CC(C)C)c(=O)c4ccccc4n23)cc1	x	n	n	n	n	n	x	x	x	x	x
O=C(CSc1ccsc1[N+](=O)[O-])N1CCN(c2ccc(Cl)cc2)CC1	n[11.6 µM]	28µM	28µM	n	u	14µM	40	n	n	x	u
O=[N+]([O-])c1cccnc1S(=O)(=O)c1ccccc1	n	n	n	n	n	n	x	x	x	x	x
SMILES	WRN inhibitor	Pol eta inh-1	POLI inh	FEN1 inh	Pol kappa inh-1	Pol beta inh-1	Pol beta inh-2	Klenow inh	HIV RT counter	Pol iota confirm	Pol eta inh-2	others
CC1(OC(=O)C2CCCC2)C(=O)C=C2C=C3CCCCN3C=C2C1=O (configuration not stated)	n	u	u	n	u	n	x	x	x	x	x
COc1cc2nc(NC3CCN(C)CC3)nc(N3CCCN(C)CC3)c2cc1OC	x	x	n	u	n	x	x	x	x	x	x
Cc1ccc(/C=C/C(=O)N2CCc3ccccc32)o1	u	8.9µM	35µM	n	u	13µM	18	n	n	67	67
C=CCn1c(SCC(=O)Nc2ccc(-c3nc4ccc(C)cc4s3)cc2)nnc1-c1ccccc1	u	u	56µM	n	n	6.3µM	20	n	n	67	u	POLB inh gel=60
O=C(CSc1ccccn1)Nc1ccc2c(c1)C(=O)c1ccccc1C2=O	40µM	u	n	u	n	8.9µM	11	n	n	53	60	Pol kappa inh-2=60
O=C(N/N=C/c1ccc(-c2cccc([N+](=O)[O-])c2)o1)c1cccs1	n	n	n	n	n	n	x	x	x	x	x
CCOc1ccc(NC(=O)Cn2c(=O)n(CCCS(=O)(=O)C3CCCCC3)c(=O)c3ccccc32)cc1	x	n	n	n	n	n	x	x	x	x	x
COc1ccc(CNC(=O)CN2C(=O)CCn3nc(-c4cn(C)c5ccccc45)cc32)cc1	x	n	n	n	n	n	x	x	x	x	x
CCCc1cc(=O)oc2cc(C)c(CN3CCCC3)c(O)c12	39.8µM	22.4µM	5.01µM	50.1µM	20µM	6.31µM	25.1	n	n	x	67.5	POLB inh gel=n

Compound activity: PubChem, National Center for Advancing Translational Sciences (NCATS)
